# JMJD2A Tudor: inhibitors of human JMJD2A Tudor domain. actives 4.4% (n = 390,000). AlphaScreen JMJD2A-Tudor / H3K4me3 peptide binding. Potency, µM (highest dose often 114 µM), most hits filed as inhibitors. AID 504339; note: nearly all actives have a fitted effect of over 50% in size
# HP1b chromo inh: blocks HP1-beta chromodomain binding to methylated histone tails. P83916. AlphaScreen HP1-beta / biotin-H3K9me3 peptide binding. Potency, µM (doses to about 114 µM), actives largely listed as inhibitors. actives 0.56% (n = 390,000); note: nearly all actives have a fitted effect of over 70% in size
# Target sequence (P83916 whole entry, looked up): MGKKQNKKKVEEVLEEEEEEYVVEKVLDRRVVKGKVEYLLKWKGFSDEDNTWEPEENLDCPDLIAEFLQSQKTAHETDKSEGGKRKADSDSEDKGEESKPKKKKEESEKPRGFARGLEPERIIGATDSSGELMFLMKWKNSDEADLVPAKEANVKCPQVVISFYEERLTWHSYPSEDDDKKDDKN
#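 AlphaScreen: HP1-beta (50 nM) preformed 30 min with biotin-H3(1-18)K9me3 peptide (50 nM) in PBS pH 7.4, 0.01% Tween-20. Compound added for 30 min at RT, then streptavidin donor/nickel chelate acceptor beads (10 ug/mL) for 30 min.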
# PI5P4K alpha inh: inhibitors of human PI5P4K alpha. max response, %. PI5P4Kalpha enzyme, ADP-Glo luminescence, 60 min; hits give low values. actives 1.2% (n = 330,000). AID 652105; active = max response of -50% or lower; inconclusive = between -30% and -50%; inactive = -30% or higher; note: value at the top dose of about 77 µM
#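 Single end-point luminescence (ADP-Glo) quantified ADP from PI5P4Kalpha turnover; ATP 5 microM final, 1 h at RT, 0.1% CHAPS and 0.28 mM EGTA in HEPES pH 7.4.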
# BAZ2B inh: blocks human BAZ2B; Q9UIF8; AlphaScreen BAZ2B-H3K14Ac peptide displacement; Potency, µM (series often up to 114 µM), most hits filed as inhibitors; actives 4.4% (n = 360,000); note: nearly all actives have a fitted effect of over 60% in size
#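 AlphaScreen displacement: compounds (up to 110uM) incubated 30 min at room temperature with a preformed 50 nM BAZ2B/50 nM biotinylated H3K14Ac peptide complex in PBS pH 7.4 with Tween-20. Donor and acceptor beads at 10 ug/mL final added, 20 min light-protected before reading.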
# G9a inh: G9a (human) methyltransferase inhibition; actives 8.8% (n = 350,000); Potency, µM (highest dose often 102 µM), most hits filed as inhibitors; G9a H3K9 monomethylation, AlphaScreen, 2 h; Q96KQ7; note: nearly all actives have a fitted effect of over 75% in size
# Target sequence (Q96KQ7 913-1193 limits assumed): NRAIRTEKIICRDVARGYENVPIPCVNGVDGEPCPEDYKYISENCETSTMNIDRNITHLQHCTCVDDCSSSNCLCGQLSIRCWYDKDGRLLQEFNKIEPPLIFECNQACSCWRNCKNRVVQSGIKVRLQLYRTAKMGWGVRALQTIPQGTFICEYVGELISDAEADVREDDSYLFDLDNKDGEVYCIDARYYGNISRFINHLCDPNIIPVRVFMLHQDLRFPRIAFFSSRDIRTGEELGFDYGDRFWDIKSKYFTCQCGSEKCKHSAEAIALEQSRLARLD
#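 Enzyme 20 nM + cpd, 15 min RT; add b-H3K9 pep 500 nM / SAM 20 uM; 2 h RT; anti-H3K9me1 Ab 0.5 ug/mL + SA donor / anti-rabbit acceptor beads 20 ug/mL each, 10 min; AlphaScreen read.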
# L3MBTL1 block: L3MBTL1 (human) inhibition | AID 485360 | Q9Y468 | Potency, µM (series often up to 57.1 µM), most hits filed as inhibitors | actives 0.66% (n = 230,000) | AlphaScreen L3MBTL1–H3K9me1 peptide binding; note: nearly all actives have a fitted effect of over 60% in size
#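 First, the protein-peptide complex forms for 30 min at room temperature (L3MBTL1 50 nM, biotinylated H3K9me1 peptide 75 nM). Next, compounds are pin-transferred and incubated 30 min. Finally, AlphaScreen beads are added and read after 30 min.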
# A number is an active result; 0 = inactive; ? = inconclusive; - = no result shown; [ ] = remark or other dose. Sampled rows, rich in hits. Any-hit rate of the full collection: about 11%. Unless noted, calls come from the whole dose curve; as a rule, active = well fitted inhibition curve with a large enough effect; inconclusive = small, poorly fitted or top-dose-only effect; inactive = no such curve, though single readings can be large or run the other way.
SMILES,JMJD2A Tudor,HP1b chromo inh,PI5P4K alpha inh,BAZ2B inh,G9a inh,L3MBTL1 block
CCc1ccc(OCC(=O)N(Cc2ccco2)Cc2ccco2)cc1,0,0,-,0,0,-
COc1ccc(NC(=S)Nn2cnnc2)cc1OC,18µM,?,0,0,4µM,0
CCOC(=O)c1[nH]n(-c2ccc(Cl)cc2)c(=O)c1C,71µM,?,?,?,?,0
CCCOc1ccc(Cc2c(COCC)[nH]c(=S)[nH]c2=O)cc1,0,0,0,0,45µM,0
C#CCOCCOCCOCCNc1nc(N2CCOCC2)nc(N2CCN(C(=O)[C@H]([C@@H](C)CC)n3cc([C@@H](N)Cc4ccc(O)cc4)nn3)CC2)n1,0,0,0,0,?,0
Cc1nc(-c2ccccc2)sc1-c1ccc(SCC(=O)NCc2ccccc2Cl)nn1,0,0,-,0,0,-
CCOc1ccc(NC(=O)c2oc3ccccc3c2NC(=O)C(C)Oc2ccccc2)cc1 (stereo unspecified),0,0,-,0,0,-
CC1=NNC(=O)c2ccccc2O1,5µM,0,0,50µM,0,0
Cc1cc2ccccn2c1C(=O)c1cc([N+](=O)[O-])cc([N+](=O)[O-])c1,17.8µM,?,0,10µM,31.6µM,?
Cc1ccc(NS(=O)(=O)c2cc(-c3cnc(C4CC4)o3)ccc2C)cc1Cl,?,0,-,0,0,-
CCCOc1ccc(C2c3c(oc4ccccc4c3=O)C(=O)N2c2nnc(C(C)C)s2)cc1 (stereo unspecified),0,0,-,0,?,-
CC(C)CN1CC2(CCN(C(=O)c3csnn3)CC2)C1,-,-,-,-,0[12.7 µM],-
CCCCNC(=O)CNC(=S)N(Cc1ccc(C)cc1)Cc1ccco1,0,0,0,0,28µM,-
Cc1nc(Nc2ccc(Cl)c(Cl)c2)sc1C(=O)Nc1ccccc1,22µM,0,0,0,?,0
COc1ccc(C(=O)/C=C/c2cn(CC(O)CN3CCOCC3)c3ccccc23)cc1 (stereo unspecified),0,0,0,?,45µM,?
O=C(NCC1CCN(Cc2ccccc2Cl)CC1)c1cc2ccc3cccnc3c2[nH]1,0,0,-,0,?,-
C=CCn1c(SCc2cc(=O)n3cc(C)ccc3n2)nnc1-c1ccc(F)cc1,0,0,0,0,0,0
Cc1sc2c(c1C)C(=O)NC(c1cccc(O)c1)N2 (stereo unspecified),-,-,-,0,45µM,0
CC1(C)OC(=O)C2(Cc3cc([N+](=O)[O-])ccc3N3CCCCCC32)C(=O)O1 (stereo unspecified),0,0,-,-,-,-
COc1ccc(N2C(=O)CC(Nc3cccc(C(C)=O)c3)C2=O)cc1OC (stereo unspecified),0,0,0,0,18µM,-
Cc1c(N2C(=O)c3ccccc3C2=O)c(=O)n(-c2ccccc2)n1C,0,0,0,0,0,0
O=C(N/N=C\c1cccc([N+](=O)[O-])c1O)C1COc2ccccc2O1 (stereo unspecified),?,0,-69,35µM,0,0
COc1cccc(NC(=O)Cn2c(=O)n(CCCCC(=O)NCc3ccccc3Cl)c(=O)c3ccccc32)c1,0,0,-,0,0,-
Cc1ccccc1CC1(CO)CCCN(C(=O)c2ccc3ncccc3c2)C1 (stereo unspecified),8.9µM,0,?,0,-,0
CC(C)COP(=O)(c1ccc(N(C)C)cc1)C(O)c1ccccc1 (stereo unspecified),0,0,0,0,0,-
SMILES,JMJD2A Tudor,HP1b chromo inh,PI5P4K alpha inh,BAZ2B inh,G9a inh,L3MBTL1 block
CC(=O)Nc1ccc(C(=O)NNS(=O)(=O)c2ccc(C)cc2)cc1,0,0,0,50µM,20µM,0
CCN1C(=O)[C@@H]2C(C(=O)c3cnccn3)=NN[C@@H]2C1=O,45µM,0,0,0,-,0
CCOc1ccc(OCCOc2ccc(/C=C/C(=O)O)cc2OCC)cc1,0,0,0,0,?,-
Cc1ccc(NC2=C(NCCO)C(=O)c3ccccc3C2=O)cc1,50µM,?,0,14µM,11µM,?
Cc1sc(NC(=O)c2cccs2)nc1-c1ccccc1,0,0,0,0,0,0
CC1=C(C(=O)N2CCN(c3cccc(C)c3C)CC2)C2(CCCCC2)OC1=O,0,0,-,79µM,0,-
CN(C)c1ccc(/C=C2\N=C(c3ccc(Cl)c([N+](=O)[O-])c3)NC2=O)cc1,?,?,0,?,-,0
CCCc1ccc(S(=O)(=O)N2CCC(c3nnc(-c4cccc(C)c4)o3)CC2)cc1,0,0,-,0,8.9µM,-
CCCCCn1cc2c(c1-c1ccc(Cl)cc1)c(=O)n(C)c(=O)n2C,0,0,-,0,0,-
Cc1ccc2c(c1)c(C)cc[n+]2Cc1ccccc1,0,0,0,0,50µM,0
O=C(COC(=O)c1ccc(C(F)(F)F)cc1)NC(=O)C1CCCCC1,0,0,-,-,-,-
C=CCn1c(-c2cc(-c3ccccc3)sc2N)n[nH]c1=S,0,0,0,0,-,0
COC(=O)c1cc2c(ccc3ccccc32)oc1=O,0,0,0,-,-,-
Cc1ccc2nc3c(cc(C#N)c(=O)n3-c3nnc(SCc4ccccc4Cl)s3)c(=O)n2c1,0,0,-,0,0,-
Cc1ccccc1CN1CCC(CNc2ncnc3onc(-c4ccc(Cl)cc4)c23)CC1,0,0,-,0,0,-
COc1ccc(-n2nc(C(=O)NCCc3cccc(C)c3)c3c4ccccc4n(C)c3c2=O)cc1Cl,0,0,-,-,0,-
CC(C)CCNC(=O)Cn1c(SCc2cccc(F)c2)nc2ccncc21,0,0,-,-,-,-
CCC(OC(=O)c1cccs1)C(=O)NCc1ccc2c(c1)OCO2 (stereo unspecified),100µM,0,0,0,0[12.7 µM],0[11.4 µM]
CCCNC(=S)NCCN1CCCCC1,40µM,0,0,?,8.9µM,0
C=CCn1c(Cc2cccs2)nnc1SCC(=O)c1cccc(Br)c1,0,0,?,0,32µM,0
O=C(NC(=S)NC(=O)c1ccccc1F)c1ccccc1F,0,0,0,0,10µM,0
CCc1ccc(-n2nnc(-c3nc(-c4cccs4)no3)c2N)cc1,0,0,-,0,0,-
CCC(C)NC(=S)N1CCN(C(c2ccccc2)c2ccccc2)CC1 (stereo unspecified),0,0,0,0,0,0
Nc1ccc(Sc2ccc([N+](=O)[O-])cc2)cc1,?,?,0,35µM,56µM,-
CN(C)c1ccc(C(=S)N2CCN(c3ccc([N+](=O)[O-])cc3)CC2)cc1,?,?,0,0,2.24µM,0
Cc1cc(C)cc(NC(=O)CSc2nc(-c3cccc(Cl)c3)nc3c2Cc2c(CO)cnc(C)c2O3)c1,0,0,-,50µM,0,-
COCCN1C(=O)C(=O)/C(=C(/O)c2ccc(S(=O)(=O)N3CCOCC3)cc2)C1c1cccc(O)c1 (stereo unspecified),0,0,0,?,0,0
CN(C)c1ccc(NC(=O)Nc2csc3ccccc23)cc1,?,0,0,35.5µM,8.91µM,0
c1ccc(-c2cc(-c3ccccc3)ncn2)cc1,0,0,0,-,-,-
NN/C(=C\[N+](=O)[O-])Nc1ccc(Cl)cc1,?,0,0,?,1.26µM,0
